According to PubChem BioAssay:
Calls of active or inactive are those of the source.

Molecular target: Dihydroorotate dehydrogenase (quinone), mitochondrial (Plasmodium falciparum (isolate 3D7)) (UniProt Q08210)
Test: PfDHODH enzyme inhibitors, primary screen, biochemical, C-terminal His tag, absorbance 600 nm (AID 1175);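 further: recombinant parasite enzyme with a five histidine tag at its C terminus; test concentration not given here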
Conditions: DCIP absorbance 600 nm, higher = more signal, called active from +8 up or from −8 down

Dihydroorotate dehydrogenase (quinone), mitochondrial (Plasmodium falciparum (isolate 3D7)), sequence (Q08210 whole entry, looked up): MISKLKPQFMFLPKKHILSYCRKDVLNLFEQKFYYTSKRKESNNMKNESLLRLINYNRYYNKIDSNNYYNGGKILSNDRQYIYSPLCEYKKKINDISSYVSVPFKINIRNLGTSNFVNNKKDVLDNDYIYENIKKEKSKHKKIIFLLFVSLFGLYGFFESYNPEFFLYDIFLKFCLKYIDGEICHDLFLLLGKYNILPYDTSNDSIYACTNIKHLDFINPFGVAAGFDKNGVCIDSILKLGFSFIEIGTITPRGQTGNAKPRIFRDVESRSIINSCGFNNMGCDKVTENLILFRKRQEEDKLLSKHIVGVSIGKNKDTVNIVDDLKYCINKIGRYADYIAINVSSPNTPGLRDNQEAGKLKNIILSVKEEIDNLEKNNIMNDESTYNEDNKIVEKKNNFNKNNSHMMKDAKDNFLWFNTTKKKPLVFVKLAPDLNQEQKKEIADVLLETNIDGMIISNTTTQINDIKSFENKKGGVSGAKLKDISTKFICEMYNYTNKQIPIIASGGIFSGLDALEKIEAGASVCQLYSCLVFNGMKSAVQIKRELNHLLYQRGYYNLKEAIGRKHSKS

Composite z-score, inactive:
O=C1O[C@@H](c2ccccc2)[C@@H](c2ccccc2)N2[C@@H](c3ccc(O)cc3)[C@]3(C(=O)Nc4ccc(C#CCCO)cc43)[C@@H](C(=O)Nc3nc4ccccc4s3)[C@H]12 -0.292, C=CCOC(=O)[C@@H]1[C@H]2C(=O)O[C@H](c3ccccc3)[C@H](c3ccccc3)N2[C@H](c2ccc(OCCOC(=O)[C@H]3C[C@H]4C(=O)N[C@@H](CCCCN(C)C)C(=O)N4[C@H]3c3cccc(OCCO)c3)cc2)[C@@]12C(=O)Nc1ccc(I)cc12 0.26, Cc1c(NC(=O)/C(C#N)=C/C=C/c2ccc(N(C)C)cc2)c(=O)n(-c2ccccc2)n1C -0.186, O=C1C2C=CC(C(O)c3cc(C(F)(F)F)cc(C(F)(F)F)c3)N(Nc3ccc([N+](=O)[O-])cc3)C2C(=O)N1c1ccccc1 (stereo not given) 0.665, O=C1NC(=O)C2C1C=CC(C(O)c1cc(C(F)(F)F)cc(C(F)(F)F)c1)N2Nc1ccc(Cl)cc1Cl (stereo not given) -0.195, CO[C@H]1O[C@H](CO)[C@@H](OC(=O)Nc2ccccc2-c2ccccc2)[C@H](OC(=O)Nc2ccc3c(c2)OCO3)[C@@H]1OC(=O)Nc1ccc2c(c1)OCO2 -0.289, Cc1ccc(F)cc1S(=O)(=O)N[C@@H]1CCN(Cc2ccc(Oc3ccccc3)cc2)C1 0.255, CCOC(=O)C1=CC[C@@H](c2ccccc2)N(S(=O)(=O)c2ccc(C)cc2)C1 0.806, Cc1ccc(S[C@]2(C(=O)NCC(F)(F)F)CC(=O)N(Cc3ccccc3)[C@@H]2c2ccc(CO)cc2)cc1 -0.309, CC(C)CNC(=O)[C@@H]1c2ccccc2C(=O)N(Cc2cc(F)cc(C(F)(F)F)c2)[C@H]1c1ccc(CO)cc1 0.369, CCN(CC)c1ccc(N2CC=CC34O[C@@H]5/C=C\CCC(C)OC(=O)C5[C@H]3C(=O)N(CCO)[C@@H]4C2=O)cc1 (stereo not given in full) 0.543, COc1ccccc1CN1C(=O)c2ccccc2[C@@H](C(=O)NC(C)C)[C@@H]1c1ccc(CO)cc1 -0.469, [N-]=[N+]=NCc1ccccc1[C@H]1OC(c2ccc(OCCCO)cc2)=N[C@@]1(CCS(=O)(=O)c1ccccc1)C(N)=O -0.136, C=CCOC(=O)[C@@H]1[C@H]2C(=O)O[C@H](c3ccccc3)[C@H](c3ccccc3)N2[C@H](c2ccc(OCCOC(=O)[C@H]3C[C@H]4C(=O)N[C@@H](CCCC[N+](C)(C)C)C(=O)N4[C@H]3c3ccc(O)cc3)cc2)[C@@]12C(=O)Nc1ccc(I)cc12 -0.353, C=C(CCCC)/C(=C/C[C@@H](OC(C)=O)c1ccc(CO)o1)c1cc(C(=O)OC)ccc1OC -2.63, CC(C)C(O)C1C=CC2C(=O)N(C)C(=O)C2N1N(c1ccccc1)c1ccccc1 (stereo not given) 0.85, C=CCNC(=O)[C@@H]1[C@H]2C(=O)O[C@H](c3ccccc3)[C@H](c3ccccc3)N2[C@H](c2ccc(OCCO)cc2)[C@@]12C(=O)N(C(=O)OCCOC)c1ccc(C#CC3=CCCCC3)cc12 -1.47, COCCOC(=O)N1C(=O)[C@@]2(c3cc(C#Cc4ccc(OC)cc4)ccc31)[C@H](C(=O)N1CCCCCCC1)[C@H]1C(=O)O[C@H](c3ccccc3)[C@H](c3ccccc3)N1[C@@H]2c1ccc(O)cc1 -0.458, COC(=O)Cn1c(C(=O)N2CCCC2)cc2c1C[C@H]1CN(C(=O)c3ccccc3)[C@@](Cc3ccc(F)cc3)(C(=O)OC)[C@@H]21 -0.653, NCCCCCNC(=O)[C@@H]1C[C@@H]2C(=O)N[C@@H](CCCCN)C(=O)N2[C@@H]1c1cccc(OCCO)c1 -0.308, Cc1ccc(S[C@]2(C(=O)NC(C)C)CC(=O)N(Cc3ccccc3C(F)(F)F)[C@@H]2c2ccc(CO)cc2I)cc1 -1.47, COCCOC(=O)N1C(=O)[C@@]2(c3cc(C#CC4(O)CCCCCC4)ccc31)[C@H](C(N)=O)[C@H]1C(=O)O[C@H](c3ccccc3)[C@H](c3ccccc3)N1[C@@H]2c1ccccc1OCCO 1.34, C=CC[C@H](OC(=O)Nc1ccc(OC)cc1)c1ccc(O)c2ccccc12 -7.13, COCC(=C=CC[C@H](O)c1cccc(OCCO)c1)C[C@H](O)c1ccccn1 -0.672, C=CC[C@@]1(C(=O)N2CCCCC2)N=C(c2ccc(OCCCO)cc2)O[C@@H]1c1ccccc1 -0.765, COCCCNC(=O)[C@@H]1c2ccccc2C(=O)N(Cc2ccccc2C(F)(F)F)[C@H]1c1ccc(CO)cc1 -0.955, COc1ccc([Si](C)(C)[C@H]2[C@H](CCO)O[C@@]3(C(=O)N(Cc4cccc(N5CCCCC5=O)c4)c4ccccc43)[C@@H]2C)cc1 -2.94, O=C1C[C@@](C(=O)NCC(F)(F)F)(c2ccc([N+](=O)[O-])cc2)[C@@H](c2ccc(CO)cc2)N1C1CCCCC1 -0.356, COC(=O)[C@@]1(Cc2ccc(OC)cc2)[C@H]2c3cc(C(=O)N(C)C)n(CCc4c[nH]c5ccc(O)cc45)c3C[C@H]2CN1C(=O)c1ccccc1 -0.568, CC(C)c1ccc(NN2C(C(O)c3ccco3)C=CC3C(=O)N(c4ccccc4)C(=O)C32)cc1 (stereo not given) 0.325, COC(=O)[C@@]1(Cc2ccc(OC)cc2)[C@H]2c3cc(C(=O)N(C)C)n(Cc4nc5ccccc5[nH]4)c3C[C@H]2CN1C(=O)c1ccccc1 -0.291, CN1C(=O)[C@@]2(CCS(=O)(=O)c3ccccc3)N=C(c3ccc(OCCCO)cc3)O[C@H]2c2ccccc21 0.0865, O=C1O[C@@H](c2ccccc2)[C@@H](c2ccccc2)N2[C@@H](c3ccc(O)cc3)[C@]3(C(=O)Nc4ccccc43)[C@@H](C(=O)Nc3nc4ccccc4s3)[C@H]12 0.162, CC(C)NC(=O)[C@@]1(C)c2ccccc2C(=O)N(C(C)C)[C@H]1c1ccc(CO)cc1 0.127, COC(=O)[C@@]1(Cc2ccccc2)[C@H]2c3cc(C(=O)N4CCCC4)[nH]c3C[C@H]2CN1C(=O)c1ccccc1 -0.171
